Reference: the supplement of paper PMC10849652
About 8,800 targets were measured; listed, in parts, are those with a hit and a random draw of the rest. About 0.5% of all pairs of compound and target were hits.

Tests used:
Assay in all cases: log2 fold change, soluble protein after heating vs DMSO (PISA); higher = thermal stabilisation; K562 lysate, 10 uM; active = over 0.2 and 3.5 SD of the protein, either way, in both replicates (recomputed)
[1] = compound: C1=CC=C(C=C1)[C@H](COC2=CC3=C(C=C2)NC(=O)N3)NC(=O)C4=CC=CN(C4=O)CC5=CC(=C(C=C5)F)F
Procedure, shortened: (§1)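 Dounce homogenisation of K562 pellets in PBS pH 7.4 with 1 mM MgCl2 produced a crude extract, used at 1 mg/mL protein. Exposure to 10 μM compound lasted 30 min, and aliquots were then heated for 3 min across 48°C-58°C, pooled and brought to 0.5% NP-40 at 4°C. The supernatant after 21,000xg for 90 min was quantified by TMTpro 16plex LC-MS/MS with channel sums equalised. Duplicate values are given as log-two fold change in thermal stability relative to solvent controls.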

[2] = compound: CC1=C(SC2=C1C(=N[C@H](C3=NN=C(N32)C)CC(=O)N)C4=CC=C(C=C4)Cl)C
Procedure, shortened: as §1

[3] = compound: CC1=C2C(=CC=C1)N=C(N(C2=O)C3=CC=CC=C3C)CN4C=NC5=C(N=CN=C54)N
Procedure, shortened: as §1

[4] = compound: Cc1sc2c(c1C)C(c1ccc(Cl)cc1)=N[C@@H](CC(=O)OC(C)(C)C)c1nnc(C)n1-2
Procedure, shortened: as §1

[5] = compound: c1ccc([C@@H]2C[C@H]2NC2CCNCC2)cc1
Procedure, shortened: as §1

Measured: log2 fold change

STAU1 (UniProt O95793)
inactive: [1] -0.023 | [2] -0.021 | [3] 0.012 | [4] 0.059 | [5] 0.09

SNRPD2 (UniProt P62316)
inactive: [1] 0.039 | [2] -0.021 | [3] 0.028 | [4] -0.009 | [5] -0.068

SLC27A4 (UniProt Q6P1M0)
inactive: [1] 0.106 | [2] -0.006 | [3] 0.054 | [4] -0.002 | [5] 0.121

SYPL1 (UniProt Q16563)
Sequence of UniProt Q16563 (Q16563 whole entry, looked up): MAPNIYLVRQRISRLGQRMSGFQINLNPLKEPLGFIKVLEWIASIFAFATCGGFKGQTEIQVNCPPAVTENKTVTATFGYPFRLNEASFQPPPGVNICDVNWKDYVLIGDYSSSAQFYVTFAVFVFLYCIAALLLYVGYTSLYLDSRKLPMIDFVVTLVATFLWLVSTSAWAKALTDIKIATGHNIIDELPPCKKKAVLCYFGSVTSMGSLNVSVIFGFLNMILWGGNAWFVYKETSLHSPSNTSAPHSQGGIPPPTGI
inactive: [1] -0.075 | [2] 0.003 | [3] -0.01 | [4] -0.041 | [5] -0.123

SMC2 (UniProt O95347)
Sequence of UniProt O95347 (O95347 whole entry, looked up): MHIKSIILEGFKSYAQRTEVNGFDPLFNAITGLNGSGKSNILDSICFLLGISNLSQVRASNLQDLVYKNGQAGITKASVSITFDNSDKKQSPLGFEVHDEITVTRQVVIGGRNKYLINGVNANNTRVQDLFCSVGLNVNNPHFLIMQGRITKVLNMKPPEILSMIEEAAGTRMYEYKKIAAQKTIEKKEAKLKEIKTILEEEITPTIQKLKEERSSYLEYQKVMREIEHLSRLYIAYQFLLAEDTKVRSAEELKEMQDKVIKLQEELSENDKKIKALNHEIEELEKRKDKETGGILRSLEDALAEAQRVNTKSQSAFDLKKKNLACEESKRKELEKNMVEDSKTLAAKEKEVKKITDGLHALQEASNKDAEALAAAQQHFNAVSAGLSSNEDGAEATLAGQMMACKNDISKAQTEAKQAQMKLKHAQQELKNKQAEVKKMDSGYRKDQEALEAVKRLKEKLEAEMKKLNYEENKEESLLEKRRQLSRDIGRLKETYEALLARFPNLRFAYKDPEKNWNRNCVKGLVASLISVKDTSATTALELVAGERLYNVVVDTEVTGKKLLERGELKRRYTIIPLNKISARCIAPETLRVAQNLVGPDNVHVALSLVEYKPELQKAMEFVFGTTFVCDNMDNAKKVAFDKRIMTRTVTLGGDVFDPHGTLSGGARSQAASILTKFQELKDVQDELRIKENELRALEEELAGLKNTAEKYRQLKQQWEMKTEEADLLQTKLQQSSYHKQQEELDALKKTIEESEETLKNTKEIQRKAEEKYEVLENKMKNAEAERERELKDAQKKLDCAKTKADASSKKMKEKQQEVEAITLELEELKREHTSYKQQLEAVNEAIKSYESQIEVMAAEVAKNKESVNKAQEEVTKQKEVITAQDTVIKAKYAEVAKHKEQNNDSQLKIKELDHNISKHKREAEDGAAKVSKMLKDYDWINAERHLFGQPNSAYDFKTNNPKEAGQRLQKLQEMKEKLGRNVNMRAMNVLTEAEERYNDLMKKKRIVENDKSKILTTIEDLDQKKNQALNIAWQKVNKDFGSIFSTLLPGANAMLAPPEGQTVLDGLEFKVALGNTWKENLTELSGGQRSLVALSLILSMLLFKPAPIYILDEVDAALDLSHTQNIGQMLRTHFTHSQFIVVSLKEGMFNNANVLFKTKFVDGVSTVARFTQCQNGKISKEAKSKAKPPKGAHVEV
inactive: [1] -0.007 | [2] 0.018 | [3] 0.016 | [4] 0.003 | [5] 0.069

SURF2 (UniProt Q15527)
inactive: [1] -0.013 | [2] 0.054 | [3] -0.054 | [4] 0.056 | [5] -0.032

TARBP2 (UniProt Q15633)
Sequence of UniProt Q15633 (Q15633 whole entry, looked up): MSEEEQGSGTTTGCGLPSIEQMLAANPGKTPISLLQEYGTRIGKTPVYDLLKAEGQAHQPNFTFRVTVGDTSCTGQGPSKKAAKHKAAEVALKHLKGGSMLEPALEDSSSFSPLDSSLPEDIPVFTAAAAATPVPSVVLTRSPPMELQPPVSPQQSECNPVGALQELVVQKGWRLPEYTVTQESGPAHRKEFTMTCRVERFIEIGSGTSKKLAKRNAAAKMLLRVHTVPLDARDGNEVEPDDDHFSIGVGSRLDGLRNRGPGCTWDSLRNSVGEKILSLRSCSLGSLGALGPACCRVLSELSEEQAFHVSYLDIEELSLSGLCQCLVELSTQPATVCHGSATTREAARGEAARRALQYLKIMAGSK
inactive: [1] 0.001 | [2] -0.003 | [3] -0.003 | [4] -0.019 | [5] 0.051

SMN1 (UniProt Q16637)
Sequence of UniProt Q16637 (Q16637 whole entry, looked up): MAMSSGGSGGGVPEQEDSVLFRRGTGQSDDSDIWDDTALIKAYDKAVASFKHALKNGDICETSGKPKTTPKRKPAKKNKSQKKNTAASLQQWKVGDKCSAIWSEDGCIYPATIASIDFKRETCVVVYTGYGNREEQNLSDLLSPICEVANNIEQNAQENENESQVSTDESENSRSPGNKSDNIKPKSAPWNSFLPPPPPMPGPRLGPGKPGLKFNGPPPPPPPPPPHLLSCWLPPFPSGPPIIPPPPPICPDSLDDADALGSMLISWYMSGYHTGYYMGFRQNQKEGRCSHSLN
inactive: [1] 0.083 | [2] -0.054 | [3] 0.054 | [4] -0.012 | [5] 0.024

STIM1 (UniProt Q13586)
inactive: [1] -0.048 | [2] -0.008 | [3] 0.049 | [4] 0.028 | [5] 0.048

SMARCA4 (UniProt P51532)
inactive: [1] -0.034 | [2] 0.016 | [3] 0.003 | [4] 0.014 | [5] 0.055

SRRT (UniProt Q9BXP5)
inactive: [1] -0.003 | [2] 0.02 | [3] -0.002 | [4] 0.021 | [5] 0.068

SQLE (UniProt Q14534)
inactive: [1] 0.044 | [2] 0.054 | [3] -0.099 | [4] 0.012 | [5] 0.031

STUB1 (UniProt Q9UNE7)
Sequence of UniProt Q9UNE7 (Q9UNE7 whole entry, looked up): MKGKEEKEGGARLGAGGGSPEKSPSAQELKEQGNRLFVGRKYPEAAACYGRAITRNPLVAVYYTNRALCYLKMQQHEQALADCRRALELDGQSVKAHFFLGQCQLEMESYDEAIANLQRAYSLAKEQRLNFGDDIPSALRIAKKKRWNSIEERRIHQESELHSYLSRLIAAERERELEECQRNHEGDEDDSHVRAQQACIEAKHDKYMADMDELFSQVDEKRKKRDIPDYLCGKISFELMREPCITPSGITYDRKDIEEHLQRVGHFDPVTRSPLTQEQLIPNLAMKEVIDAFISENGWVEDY
inactive: [1] -0.04 | [2] 0.036 | [3] -0.006 | [4] 0.035 | [5] 0.02

SSB (UniProt P05455)
inactive: [1] -0.004 | [2] 0.015 | [3] -0.009 | [4] 0.012 | [5] 0.068

SLU7 (UniProt O95391)
Sequence of UniProt O95391 (O95391 whole entry, looked up): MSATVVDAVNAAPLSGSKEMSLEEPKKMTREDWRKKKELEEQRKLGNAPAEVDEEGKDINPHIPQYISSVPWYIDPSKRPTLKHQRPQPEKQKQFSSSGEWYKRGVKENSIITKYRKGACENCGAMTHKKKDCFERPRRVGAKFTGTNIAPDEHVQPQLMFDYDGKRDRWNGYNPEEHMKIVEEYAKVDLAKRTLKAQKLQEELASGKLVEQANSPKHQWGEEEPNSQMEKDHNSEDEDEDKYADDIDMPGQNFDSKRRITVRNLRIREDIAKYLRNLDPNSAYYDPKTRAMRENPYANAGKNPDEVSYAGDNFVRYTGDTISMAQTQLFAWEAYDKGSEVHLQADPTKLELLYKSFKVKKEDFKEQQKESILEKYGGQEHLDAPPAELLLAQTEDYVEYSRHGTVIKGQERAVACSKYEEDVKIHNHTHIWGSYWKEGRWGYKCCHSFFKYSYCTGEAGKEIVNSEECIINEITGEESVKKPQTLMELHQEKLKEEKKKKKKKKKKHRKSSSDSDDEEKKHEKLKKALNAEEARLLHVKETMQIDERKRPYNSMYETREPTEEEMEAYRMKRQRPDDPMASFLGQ
inactive: [1] -0.015 | [2] 0.041 | [3] 0.045 | [4] -0.028 | [5] -0.16

SLC39A11 (UniProt Q8N1S5)
Sequence of UniProt Q8N1S5 (Q8N1S5 whole entry, looked up): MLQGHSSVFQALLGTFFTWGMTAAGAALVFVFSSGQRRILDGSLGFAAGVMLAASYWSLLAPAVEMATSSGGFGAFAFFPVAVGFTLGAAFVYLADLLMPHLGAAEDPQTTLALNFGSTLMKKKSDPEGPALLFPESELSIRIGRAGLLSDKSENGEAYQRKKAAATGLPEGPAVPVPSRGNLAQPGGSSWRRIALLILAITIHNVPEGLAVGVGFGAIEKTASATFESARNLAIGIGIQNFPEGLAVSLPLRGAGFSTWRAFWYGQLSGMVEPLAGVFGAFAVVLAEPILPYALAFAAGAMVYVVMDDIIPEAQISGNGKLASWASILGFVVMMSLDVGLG
inactive: [1] 0.022 | [2] -0.041 | [3] 0.063 | [4] 0.186 | [5] 0.036

SPC25 (UniProt Q9HBM1)
inactive: [1] 0.055 | [2] 0.044 | [3] 0.029 | [4] 0.022 | [5] 0.039

SLC7A5 (UniProt Q01650)
inactive: [1] 0.019 | [2] -0.027 | [3] 0.003 | [4] -0.061 | [5] -0.231

SPATA5 (UniProt Q8NB90)
inactive: [1] -0.024 | [2] -0.005 | [3] 0.026 | [4] 0.008 | [5] 0.02

SLC19A1 (UniProt P41440)
inactive: [1] 0.017 | [2] -0.022 | [3] -0.056 | [4] -0.12 | [5] -0.176

SNCA (UniProt P37840)
inactive: [1] 0.211 | [2] 0 | [3] -0.009 | [4] 0.211 | [5] -0.077

SYNRG (UniProt Q9UMZ2)
Sequence of UniProt Q9UMZ2 (Q9UMZ2 whole entry, looked up): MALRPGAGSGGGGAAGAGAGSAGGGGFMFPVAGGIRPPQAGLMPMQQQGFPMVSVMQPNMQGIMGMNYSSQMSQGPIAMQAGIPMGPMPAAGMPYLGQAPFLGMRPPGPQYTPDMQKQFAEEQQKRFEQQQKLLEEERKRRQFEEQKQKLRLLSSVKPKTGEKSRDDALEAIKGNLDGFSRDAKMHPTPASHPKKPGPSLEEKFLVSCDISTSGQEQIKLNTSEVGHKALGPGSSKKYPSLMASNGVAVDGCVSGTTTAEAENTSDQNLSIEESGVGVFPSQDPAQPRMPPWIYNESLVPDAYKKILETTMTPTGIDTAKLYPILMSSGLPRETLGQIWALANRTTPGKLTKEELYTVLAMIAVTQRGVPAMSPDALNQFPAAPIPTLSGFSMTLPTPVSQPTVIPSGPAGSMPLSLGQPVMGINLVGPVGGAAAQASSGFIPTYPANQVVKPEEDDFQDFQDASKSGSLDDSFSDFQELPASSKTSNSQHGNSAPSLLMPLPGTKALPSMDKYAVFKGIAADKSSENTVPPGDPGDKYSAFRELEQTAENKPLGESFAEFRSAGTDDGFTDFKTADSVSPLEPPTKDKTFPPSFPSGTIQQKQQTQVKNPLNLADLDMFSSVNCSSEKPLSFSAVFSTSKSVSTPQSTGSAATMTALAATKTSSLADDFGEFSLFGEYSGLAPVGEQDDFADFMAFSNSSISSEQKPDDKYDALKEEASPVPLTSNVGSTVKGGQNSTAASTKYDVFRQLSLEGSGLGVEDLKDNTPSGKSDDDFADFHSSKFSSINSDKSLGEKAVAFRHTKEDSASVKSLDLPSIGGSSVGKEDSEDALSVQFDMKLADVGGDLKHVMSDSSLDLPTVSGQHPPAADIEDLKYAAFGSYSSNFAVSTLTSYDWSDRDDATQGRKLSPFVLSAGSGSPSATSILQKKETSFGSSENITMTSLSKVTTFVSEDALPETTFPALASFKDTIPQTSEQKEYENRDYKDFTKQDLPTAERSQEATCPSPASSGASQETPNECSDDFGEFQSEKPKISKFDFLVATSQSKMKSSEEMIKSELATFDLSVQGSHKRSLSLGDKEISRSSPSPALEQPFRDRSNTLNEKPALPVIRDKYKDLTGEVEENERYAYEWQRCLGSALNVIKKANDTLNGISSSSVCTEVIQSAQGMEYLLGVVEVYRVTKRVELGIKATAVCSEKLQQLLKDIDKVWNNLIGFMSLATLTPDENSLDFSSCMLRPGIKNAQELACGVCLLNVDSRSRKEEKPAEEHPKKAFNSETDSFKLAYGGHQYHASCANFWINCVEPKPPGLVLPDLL
inactive: [1] -0.033 | [2] 0.05 | [3] 0 | [4] 0.005 | [5] 0.032

SYF2 (UniProt O95926)
Sequence of UniProt O95926 (O95926 whole entry, looked up): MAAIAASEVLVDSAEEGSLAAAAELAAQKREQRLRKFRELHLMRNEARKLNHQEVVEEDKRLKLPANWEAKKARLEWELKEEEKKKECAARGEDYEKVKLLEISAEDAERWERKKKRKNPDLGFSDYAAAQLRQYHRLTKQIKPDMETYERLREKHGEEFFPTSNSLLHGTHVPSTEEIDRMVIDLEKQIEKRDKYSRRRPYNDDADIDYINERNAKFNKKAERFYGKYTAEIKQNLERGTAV
inactive: [1] 0.021 | [2] -0.102 | [3] 0.001 | [4] 0.015 | [5] -0.024

SMIM12 (UniProt Q96EX1)
Sequence of UniProt Q96EX1 (Q96EX1 whole entry, looked up): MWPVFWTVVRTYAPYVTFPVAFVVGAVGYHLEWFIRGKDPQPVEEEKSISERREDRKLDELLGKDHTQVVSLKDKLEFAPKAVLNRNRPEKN
inactive: [1] -0.026 | [2] -0.006 | [3] 0.004 | [4] 0.105 | [5] 0.153

SNAP23 (UniProt O00161)
inactive: [1] 0.059 | [2] -0.038 | [3] -0.005 | [4] 0.007 | [5] 0.066
